Among the data in PubChem BioAssay are composite z-score and z-score values, retold here.

Experiment [1] in a line: anti-His antibody binders, primary screen, artefact control for SMM control protein annotation, biochemical, small-molecule microarray, 635 nm fluorescence (AID 1128).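 Note: score merges feature fluorescence with signal-to-noise for each printed compound spot.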 The settings on record: anti-His Alexa647 antibody binding, higher = more signal.
For experiment [2], the system named is Human papillomavirus type 1a E7 protein (residues 1-88). In words: HPV1a E7 small-molecule binders, primary screen, biochemical, small-molecule microarray, residues 1-88, 635 nm (AID 1129). The settings on record: small-molecule microarray binding, fluorescence 635 nm; higher = more signal.
Experiment [3] deals with Focal adhesion kinase 1 (Homo sapiens) (UniProt Q05397). The experiment can be described thus: small-molecule microarray binders of FAK, primary screen, biochemical, 635/667 nm fluorescence, BSA, DTT (AID 1130).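 Note: composite of spot emission at 667 nm and signal to noise over triplicate slides.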 The settings on record: PTK2 binding, 635 nm fluorescence, higher = more signal.
Chain of Focal adhesion kinase 1 (Homo sapiens) (Q05397 whole entry, looked up): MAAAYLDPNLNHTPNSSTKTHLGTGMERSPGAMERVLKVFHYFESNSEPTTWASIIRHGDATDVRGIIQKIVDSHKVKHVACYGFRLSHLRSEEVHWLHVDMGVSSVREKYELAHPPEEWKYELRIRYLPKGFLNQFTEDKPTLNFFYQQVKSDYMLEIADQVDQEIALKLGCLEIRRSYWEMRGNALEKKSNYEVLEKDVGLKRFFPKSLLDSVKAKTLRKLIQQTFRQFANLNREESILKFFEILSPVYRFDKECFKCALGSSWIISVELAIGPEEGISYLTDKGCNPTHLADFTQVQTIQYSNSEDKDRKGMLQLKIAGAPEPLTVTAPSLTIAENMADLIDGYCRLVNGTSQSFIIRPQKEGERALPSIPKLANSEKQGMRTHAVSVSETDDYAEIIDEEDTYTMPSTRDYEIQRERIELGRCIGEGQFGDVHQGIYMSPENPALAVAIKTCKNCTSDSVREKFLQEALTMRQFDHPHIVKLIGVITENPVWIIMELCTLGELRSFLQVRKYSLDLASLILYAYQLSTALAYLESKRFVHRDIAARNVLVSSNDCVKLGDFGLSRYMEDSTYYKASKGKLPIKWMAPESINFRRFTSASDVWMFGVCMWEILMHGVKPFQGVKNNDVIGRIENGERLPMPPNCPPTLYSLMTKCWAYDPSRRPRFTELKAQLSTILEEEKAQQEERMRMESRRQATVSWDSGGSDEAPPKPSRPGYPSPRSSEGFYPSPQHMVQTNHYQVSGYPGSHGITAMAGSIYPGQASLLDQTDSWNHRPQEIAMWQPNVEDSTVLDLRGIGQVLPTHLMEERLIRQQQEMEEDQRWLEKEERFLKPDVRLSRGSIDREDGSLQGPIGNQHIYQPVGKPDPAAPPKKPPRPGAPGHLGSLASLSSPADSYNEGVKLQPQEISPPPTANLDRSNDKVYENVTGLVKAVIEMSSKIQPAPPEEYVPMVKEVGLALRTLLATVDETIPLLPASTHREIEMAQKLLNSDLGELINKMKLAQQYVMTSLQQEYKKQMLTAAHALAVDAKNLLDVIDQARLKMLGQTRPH
In experiment [4] the test system is Fibrinogen (Alexa647-labelled). In words: fibrinogen binders on compound microarrays, profiling panel, artefact control for SMM control-protein annotation, biochemical, small-molecule microarray, 635/667 nm fluorescence (AID 1131).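 Note: z-score merges 667 nm fluorescence with per-spot signal-to-noise over triplicate slides.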 The settings on record: fibrinogen-A647 binding fluorescence, higher = more signal.
The target of experiment [5] is Follistatin (Homo sapiens) (UniProt P19883). In words: follistatin binders on small-molecule microarrays, primary screen, biochemical, small-molecule microarray, 635/667 nm fluorescence (AID 1132). The settings on record: FST binding, 635 nm fluorescence, higher = more signal.
Chain of Follistatin (Homo sapiens) (P19883 whole entry, looked up): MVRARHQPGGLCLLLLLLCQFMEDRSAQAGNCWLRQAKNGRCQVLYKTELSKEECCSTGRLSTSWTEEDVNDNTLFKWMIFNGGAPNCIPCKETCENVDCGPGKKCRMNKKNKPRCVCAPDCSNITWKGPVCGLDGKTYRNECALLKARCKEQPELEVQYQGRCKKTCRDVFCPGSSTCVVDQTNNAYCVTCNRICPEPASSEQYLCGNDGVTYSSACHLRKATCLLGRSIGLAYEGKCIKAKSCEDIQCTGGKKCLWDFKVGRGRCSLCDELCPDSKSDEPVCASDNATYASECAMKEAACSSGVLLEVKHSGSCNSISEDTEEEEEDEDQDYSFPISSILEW
In experiment [6] the target is Fibroblast growth factor 2 (Homo sapiens) (UniProt P09038). The experiment can be described thus: FGF2 binders on small-molecule microarrays, primary screen, biochemical, small-molecule microarray, 635/667 nm fluorescence (AID 1133). The settings on record: small-molecule microarray binding, FGF2, fluorescence 635/667; higher = more signal.
Chain of Fibroblast growth factor 2 (Homo sapiens) (P09038 whole entry, looked up): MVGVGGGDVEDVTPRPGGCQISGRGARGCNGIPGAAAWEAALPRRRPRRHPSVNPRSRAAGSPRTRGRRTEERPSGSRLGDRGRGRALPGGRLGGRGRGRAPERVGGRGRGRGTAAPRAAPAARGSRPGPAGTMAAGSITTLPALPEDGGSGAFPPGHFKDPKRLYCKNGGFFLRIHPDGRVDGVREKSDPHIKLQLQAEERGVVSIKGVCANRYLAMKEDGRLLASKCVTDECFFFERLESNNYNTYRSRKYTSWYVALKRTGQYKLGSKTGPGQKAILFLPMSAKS
The nature of experiment [7]: mitochondrial membrane potential change in A549 cells, profiling panel, cell-based, JC-1 fluorescence, basal, 24 h, 100 nL (AID 1138).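 Note: A549 lung adenocarcinoma cells under basal conditions with no added stimulus; test concentration not given here.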 The settings on record: higher = more signal.
The subject of experiment [8] is Lefty1. In words: Lefty1 binders on small-molecule microarrays, primary screen, biochemical, small-molecule microarray, 635/667 nm fluorescence (AID 1139). The settings on record: small-molecule microarray binding, fluorescence 635/667; higher = more signal.
Experiment [9] has as its system wheat germ agglutinin (Triticum aestivum), Alexa647-labelled. The experiment can be described thus: wheat germ agglutinin binders on compound microarrays, profiling panel, artefact control for SMM control-protein annotation, biochemical, small-molecule microarray, 635/667 nm fluorescence (AID 1140).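 Note: score merges 667 nm feature emission with signal to noise over triplicate slides.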 The settings on record: WGA-A647 binding, 635 nm fluorescence, higher = more signal.

Experiment [10] deals with Luciferin 4-monooxygenase (Photinus pyralis) (UniProt P08659). The experiment can be described thus: firefly luciferase enzyme inhibitors, primary screen, biochemical, luminescence, purified enzyme, 2006 set (AID 1141).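 Note: cell-free assay with purified firefly luciferase at 100 ng per well in PBS; test concentration not given here.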 The settings on record: SteadyGlo luminescence, 30 min, higher = more signal, called active from +8 up or from −8 down.
Chain of Luciferin 4-monooxygenase (Photinus pyralis) (P08659 whole entry, looked up): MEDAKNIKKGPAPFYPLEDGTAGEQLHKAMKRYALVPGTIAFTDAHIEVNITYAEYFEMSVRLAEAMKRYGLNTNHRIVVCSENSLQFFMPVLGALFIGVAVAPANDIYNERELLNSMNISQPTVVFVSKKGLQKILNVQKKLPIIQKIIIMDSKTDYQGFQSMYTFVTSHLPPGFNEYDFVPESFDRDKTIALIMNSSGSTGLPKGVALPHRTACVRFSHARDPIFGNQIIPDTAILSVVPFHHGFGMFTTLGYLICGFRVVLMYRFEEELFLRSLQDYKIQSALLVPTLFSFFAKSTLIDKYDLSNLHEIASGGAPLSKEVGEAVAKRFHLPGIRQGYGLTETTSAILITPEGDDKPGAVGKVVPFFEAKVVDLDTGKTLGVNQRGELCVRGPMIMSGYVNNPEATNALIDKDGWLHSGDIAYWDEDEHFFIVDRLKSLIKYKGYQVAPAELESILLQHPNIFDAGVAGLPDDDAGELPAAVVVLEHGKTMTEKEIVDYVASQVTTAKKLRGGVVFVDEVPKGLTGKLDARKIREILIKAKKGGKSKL

SMILES strings stand for the structures. Calls of active or inactive are those of the source.

Consider `COc1ccc([Si](C)(C)[C@H]2[C@H](CC(=O)N3CCC[C@H]3CO)O[C@@]3(C(=O)N(C)c4c(Br)cc(C)cc43)[C@@H]2C)cc1`, for which the composite z-score was 1.15 in experiment [1]; 1.22 in experiment [2]; 1.44 in experiment [3]; 0.74 in [4]; 1.59 in experiment [5]; 1.86 in experiment [6]. In addition, the figures for the composite z-score in experiment [8] and in [9] were 1.43 and 1.59, respectively. Moreover, the z-score in experiment [7] is -0.0282; in experiment [10], 0.395 (inactive).

On to `COC(=O)C1=CC(CCCO)=CC(c2ccc(CN3CCCC3)cc2)N(C)C=C1C(=O)OC` (stereo not given), for which the composite z-score was 1.73 in experiment [1]; 0.821 in [2]; 0.111 in experiment [3]; 1.01 in experiment [4]; 0.468 in experiment [5]; -0.232 in experiment [6]. Also, the composite z-score in experiment [8] is -0.079; in experiment [9], 1.01. The z-score in experiment [7] was 0.915; in [10] it was -0.208 (inactive).

On to `COC(=O)[C@@]1(Cc2ccc(F)cc2)[C@H]2c3cc(C(=O)N4CCCC4)n(C[C@H](O)CO)c3C[C@H]2CN1C(=O)c1ccccc1`, for which the composite z-score in experiment [1] is 1.09; in experiment [2] it was 1.09; in experiment [3], -0.0554; in [4], 1.01; in experiment [5] it was -0.266; in experiment [6], -0.157. The figures for the composite z-score in experiment [8] and in [9] were -0.472 and 0.883, respectively. In addition, the z-score in experiment [7] is 0.226; in [10] it was 2.19 (inactive).

`C=CCNC(=O)[C@@H]1[C@H]2C(=O)O[C@H](c3ccccc3)[C@H](c3ccccc3)N2[C@H](c2ccc(O)cc2)[C@@]12C(=O)N(C(=O)OCCOC)c1ccc(C#CCC(C(=O)OC)C(=O)OC)cc12`: the composite z-score is 1.06 in experiment [1]; 1.19 in experiment [2]; 0.214 in experiment [3]; 0.271 in experiment [4]; 1.13 in experiment [5]; 0.722 in experiment [6]. The composite z-score in [8] was found to be 0.719; in experiment [9], 0.94. Moreover, the z-score in experiment [7] was 0.556; in experiment [10], 0.367 (inactive).

On to `COc1ccc(C#Cc2ccc3c(c2)[C@]2(C(=O)N3)[C@H](c3ccccc3OCCO)N3[C@H](c4ccccc4)[C@H](c4ccccc4)OC(=O)[C@H]3[C@@H]2C(=O)NC[C@H](O)c2ccccc2)cc1`, for which the composite z-score was determined as 1.05 in [1]; 1.14 in experiment [2]; 1.31 in experiment [3]; 0.848 in [4]; 1.27 in [5]; 1.62 in experiment [6]. In addition, the figures for the composite z-score in experiment [8] and in experiment [9] were 1.06 and 0.319, respectively. Also, the z-score in experiment [7] is -1.25; in experiment [10], 0.412 (inactive).

With `O=C(NC1CC1)[C@@H]1c2ccccc2C(=O)N(C2CCCCC2)[C@H]1c1ccc(CO)cc1`, the composite z-score was 1.86 in [1]; 1.15 in experiment [2]; 0.498 in [3]; -0.518 in experiment [4]; 0.27 in [5]; -0.027 in experiment [6]. The figures for the composite z-score in experiment [8] and in [9] were -0.413 and 0.063, respectively. Besides, the z-score in [7] was 0.116; in [10], 0.0436 (inactive).

As to `O=C1C2C=CC(C(O)C3CC=CCC3)N(Nc3ccc([N+](=O)[O-])cc3)C2C(=O)N1c1ccccc1` (stereo not given), the composite z-score turned out to be 2.2 in experiment [1]; 1.2 in experiment [2]; 0.876 in [3]; 0.994 in experiment [4]; 1.36 in experiment [5]; 0.0341 in experiment [6]. Moreover, the composite z-score came to 0.307 in experiment [8] and 0.862 in [9]. The z-score in experiment [7] was -0.861; in [10], 0.83 (inactive).

With `CS(=O)(=O)CCOC(=O)C1=CC(CCCO)=CC(C2CC2)N(Cc2sc3ccccc3c2Cl)C=C1C(=O)OCCS(C)(=O)=O` (stereo not given), the composite z-score in experiment [1] was found to be 2.14; in experiment [2], 1.04; in [3], 0.435; in experiment [4] it was 0.753; in experiment [5], 1.3; in [6], 0.897. Besides, the results for the composite z-score in experiment [8] and in experiment [9] were 1.23 and 1.03, respectively. Moreover, the values for the z-score in [7] and in experiment [10] were 0.995 and -1.14 (inactive), respectively.

Take `COC(=O)C1=CC(c2ccc(CO)cc2)=CC(C2CC2)N(Cc2cc3c(cc2Br)OCO3)C=C1C(=O)OC` (stereo not given): the composite z-score in experiment [1] was found to be 2.85; in experiment [2], 1.19; in experiment [3] it was 0.833; in experiment [4], 0.879; in experiment [5], 0.62; in [6] it was 0.907. In addition, the figures for the composite z-score in [8] and in [9] were 0.413 and 1.06, respectively. Besides, the z-score is 0.835 in [7] and -0.817 (inactive) in experiment [10].

In the case of `COc1cccc(C)c1NC(=O)O[C@H]1[C@H](OC(=O)Nc2ccc3c(c2)OCO3)[C@H](OC(=O)Nc2ccc3c(c2)OCO3)[C@@H](OC)O[C@@H]1CO`, the composite z-score turned out to be 1.61 in experiment [1]; 1.27 in [2]; 0.197 in [3]; 0.993 in [4]; 1.3 in experiment [5]; 0.662 in experiment [6]. The composite z-score in experiment [8] worked out at 0.802; in experiment [9] it was 0.7. Also, the z-score in experiment [7] was 0.123; in [10], -6.86 (inactive).

As to `COCCOC(=O)N1C(=O)[C@@]2(c3cc(C#CCNC(N)=O)ccc31)[C@H](c1ccc(O)cc1)N1[C@H](c3ccccc3)[C@H](c3ccccc3)OC(=O)[C@H]1[C@@H]2C(=O)N1CCc2cc(OC)c(OC)cc2C1`, the composite z-score turned out to be 1.24 in experiment [1]; 1.11 in experiment [2]; 1.33 in experiment [3]; 0.336 in [4]; 1.36 in [5]; 0.636 in experiment [6]. Further, the composite z-score stood at 0.8 in experiment [8] and 0.815 in experiment [9]. Further, the z-score in experiment [7] was -0.683; in experiment [10], -1.45 (inactive).

As to `CC(=O)NCCCC[C@@H]1NC(=O)[C@H]2C[C@@H](C(=O)O)[C@@H](c3cccc(OCCO)c3)N2C1=O`, the composite z-score stood at 0.246 in experiment [1]; 1.21 in [2]; 0.398 in experiment [3]; 0.984 in experiment [4]; 1.29 in experiment [5]; 1.12 in [6]. In addition, the results for the composite z-score in [8] and in [9] were 1.13 and 0.946, respectively. Also, the z-score was -0.253 in [7] and 0.102 (inactive) in experiment [10].

Regarding `O=C1N(Cc2ccccc2)Cc2ccccc2C[C@@]12COC(c1ccc(OCCCO)cc1)=N2`, the composite z-score was 2.26 in [1]; 1.16 in experiment [2]; 0.622 in experiment [3]; -0.143 in experiment [4]; 1.39 in experiment [5]; 0.22 in experiment [6]. The composite z-score was -0.197 in experiment [8] and 0.196 in [9]. Besides, the z-score in experiment [7] was -0.503; in experiment [10], -1.26 (inactive).

For `COCCCNC(=O)[C@]1(Cc2ccccc2N=[N+]=[N-])N=C(c2ccc(OCCCO)cc2)O[C@@H]1c1ccccc1`, the composite z-score stood at 2.96 in experiment [1]; 1.24 in [2]; 1.05 in [3]; 0.977 in [4]; 1.25 in experiment [5]; 0.94 in experiment [6]. Moreover, the composite z-score is -0.252 in experiment [8] and 1.3 in experiment [9]. Moreover, the z-score in [7] is 2.2; in [10] it was -1.9 (inactive).

In the case of `COc1cc(Cc2cc3c(c(CCc4ccccc4)n2)[Si](C(C)C)(C(C)C)O[C@H]3c2ccccc2)cc(OC)c1OC`, the composite z-score was -0.133 in [1]; -1.36 in experiment [2]; -0.114 in [3]; 0.0047 in experiment [4]; 0.214 in [5]; -0.392 in experiment [6]. For the same compound, the composite z-score was -0.261 in experiment [8] and -0.192 in experiment [9]. The results for the z-score in [7] and in experiment [10] were -1.64 and -0.0946 (inactive), respectively.

Turning to `O=C1N(Cc2ccccc2)c2ccccc2C[C@@]12N=C(c1ccc(OCCCO)cc1)O[C@H]2c1ccccc1`, the composite z-score is 1.81 in experiment [1]; 1.13 in [2]; 0.791 in experiment [3]; 0.209 in experiment [4]; 1.33 in experiment [5]; 1.39 in experiment [6]. For the same compound, the composite z-score was 0.309 in experiment [8] and 0.294 in experiment [9]. Further, the z-score in experiment [7] was -0.518; in experiment [10] it was -2 (inactive).
